Reference: PubChem BioAssay (EPA / NIEHS)
Active and inactive are the calls of the source. Rule for the calls: active = hit-call score of the fitted dose curve at least 0.9, where 1 is the maximum; inactive = score below 0.9.

What was measured:
[1] = APR_HepG2_NuclearSize_72hr: Apredica 72-hour HepG2 Assay for Nuclear Size (AID 2282925); settings: high-content imaging, actives raise or lower the signal
In short: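 Compounds (0.39–200 uM, final DMSO 0.5%) were applied to HepG2 for 72 hr. Cells were then formaldehyde-fixed, permeabilized and labelled with Hoechst 33342. Nuclear diameter was quantified from six images per well.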

[2] = ATG_CRE_CIS: Attagene CIS-FACTORIAL HepG2 Assay for human cAMP Responsive Element (CRE) binding protein 3 (AID 2282926); settings: HepG2 CRE cis-reporter, Attagene multiplexed mRNA; actives raise or lower the signal
In short: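 Assay format: transient reporter transfection of HepG2, 24 h treatment, total RNA isolation with DNase I step. Reporter abundance read by fluorescence after PCR and capillary separation; DMSO-normalised gain or loss fitting.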

[3] = molecular target: CCAAT/enhancer-binding protein beta (Homo sapiens) (UniProt P17676); test: ATG_C_EBP_CIS: Attagene CIS-FACTORIAL HepG2 Assay for human CCAAT/Enhancer Binding Protein (C/EBP) beta (AID 2282927); settings: HepG2 Attagene cis-factorial transcription factor reporter; actives raise or lower the signal
In short: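 RT-PCR/capillary electrophoresis fluorescence of reporter mRNA, 24 h post-dose, in HepG2 cells carrying transfected cis-promoter reporter units. Bidirectional curve fitting against DMSO baseline captures gain or loss of signal.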

[4] = ATG_CMV_CIS: Attagene CIS-FACTORIAL HepG2 Assay for human CMV (Internal Marker) (AID 2282928); settings: HepG2 CMV promoter reporter, transcription factor profiling; actives raise or lower the signal;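 note: endpoint acts as a background internal control marker rather than a target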
In short: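 24 h chemical treatment, HepG2 with transient multi-reporter transfection; RNA → oligo(dT) RT → PCR → 6-FAM extension → HpaI digest → CE fluorescence. Bidirectional fit, DMSO negative control.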

[5] = ATG_DR4_LXR_CIS: Attagene CIS-FACTORIAL HepG2 Assay for human Liver X Receptor (LXR), DR4 submotif (AID 2282929); settings: HepG2 Attagene DR4 cis-reporter, mRNA transcription; actives raise or lower the signal
In short: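 DR4 cis-reporter in HepG2, 24 h exposure. Detection: RT-PCR, 6-FAM labelling, CE fragment analysis. Endpoint fitted bidirectionally, DMSO = baseline.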

[6] = molecular target: Aryl hydrocarbon receptor (Homo sapiens) (UniProt P35869); test: ATG_Ahr_CIS: Attagene CIS-FACTORIAL HepG2 Assay for human Aryl Hydrocarbon Receptor (Ahr) (AID 2282930); settings: HepG2 AhR cis-factorial reporter transcription; actives raise or lower the signal
In short: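 HepG2 cells transiently transfected with cis-element-driven multiplexed reporter transcription units; endogenous transcription factor activity measured as reporter mRNA 24 h after dosing. RT-PCR, 6-FAM labelling, HpaI digestion, capillary electrophoresis; bidirectional fitting versus DMSO baseline.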

[7] = ATG_AP_1_CIS: Attagene CIS-FACTORIAL HepG2 Assay for human Activator Protein 1 (AP-1) (AID 2282931); settings: HepG2 Attagene cis-factorial AP-1 reporter mRNA; actives raise or lower the signal
In short: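 Cis-regulated reporter units transiently expressed in HepG2 report endogenous transcription-factor activity. Signal: reporter mRNA at 24 h, via RT-PCR and fluorescent capillary electrophoresis. Endpoint derived by bidirectional fitting, DMSO as negative control.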

[8] = ATG_AP_2_CIS: Attagene CIS-FACTORIAL HepG2 Assay for human Activator Protein 2 (AP-2) (AID 2282932); settings: HepG2 AP-2 cis-reporter, Attagene transcription factor profiling; actives raise or lower the signal
In short: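 Assay in transfected HepG2 with promoter-regulated reporters, 24 h incubation after dosing. Signal is reporter mRNA fluorescence (RT-PCR, capillary electrophoresis), analysed for both increases and decreases relative to DMSO controls.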

[9] = ATG_BRE_CIS: Attagene CIS-FACTORIAL HepG2 Assay for human Bone Morphogenetic Protein (BMP) Response Element (BRE) (AID 2282933); settings: HepG2 BMP response element reporter, Attagene transcription factor profiling; actives raise or lower the signal
In short: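 Transient MRTU transfection of human HepG2 liver cells; 24 h compound treatment; total RNA isolated, reverse-transcribed, PCR-amplified, 6-FAM labelled, HpaI-cut, capillary electrophoresis. DMSO = negative control/baseline, bidirectional fit.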

[10] = molecular target: Transcription factor E2F1 (Homo sapiens) (UniProt Q01094); test: ATG_E2F_CIS: Attagene CIS-FACTORIAL HepG2 Assay for human E2F Transcription Factor 1 (AID 2282935); settings: HepG2 Attagene cis-reporter, E2F reporter RNA transcripts; actives raise or lower the signal
In short: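 In this cis-factorial format, endogenous factor activity drives transfected reporters in HepG2; transcripts collected at 24 h are quantified by fluorescence after RT-PCR and capillary separation.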

[11] = ATG_E_Box_CIS: Attagene CIS-FACTORIAL HepG2 Assay for human Enhancer Box (E-box) (AID 2282936); settings: HepG2 E-box cis-reporter transcription, actives raise or lower the signal
In short: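 Measured 24 h post-dosing in HepG2 cells transfected with multiple cis-regulated reporter units, signal being reporter mRNA induction detected by fluorescent RT-PCR with capillary electrophoresis; gain or loss fitted against DMSO.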

[12] = ATG_M_61_CIS: Attagene CIS-FACTORIAL HepG2 Assay for M61 Transcription Factor (Internal Marker) (AID 2282937); settings: HepG2 Attagene CIS-FACTORIAL M61 internal marker reporter; actives raise or lower the signal
In short: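 Background-control endpoint: HepG2 cells with cis-regulated reporter constructs, 24 h exposure, reporter mRNA detected via fluorescent primer extension and capillary electrophoresis; values from bidirectional fitting with DMSO baseline.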

[13] = ATG_EGR_CIS: Attagene CIS-FACTORIAL HepG2 Assay for human Early Growth Response 1 (EGR1) (AID 2282938); settings: HepG2 Attagene CIS-FACTORIAL EGR reporter mRNA; actives raise or lower the signal
In short: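 Endpoint derived by bidirectional fitting versus DMSO vehicle. Method: cis-promoter reporter units transfected into HepG2, 24 h dosing, RNA isolation, RT-PCR with 6-FAM primer extension and HpaI digestion, then capillary electrophoresis fluorescence detection.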

[14] = ATG_M_19_CIS: Attagene CIS-FACTORIAL HepG2 Assay for M19 Transcription Factor (Internal Marker) (AID 2282939); settings: HepG2 Attagene CIS-FACTORIAL M19 internal marker reporter; actives raise or lower the signal
In short: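 Transfect HepG2 with MRTU reporter library → dose chemical, 24 h → isolate total RNA, reverse-transcribe with oligo(dT) → PCR, 6-FAM label, HpaI cut (2 h, 37 C) → capillary electrophoresis. Bidirectional fit vs DMSO.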

[15] = ATG_ERE_CIS: Attagene CIS-FACTORIAL HepG2 Assay for Estrogen Response Element (ERE) (AID 2282940); settings: HepG2 ERE cis-reporter, Attagene RNA transcript; actives raise or lower the signal
In short: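 Transient MRTU transfection of human HepG2; cis-element promoters; 24 h dosing; total RNA → RT (oligo dT) → PCR → 6-FAM primer extension → HpaI digest → CE fluorescence. Bidirectional fit, DMSO baseline.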

[16] = ATG_Ets_CIS: Attagene CIS-FACTORIAL HepG2 Assay for human Erythroblast Transformation Specific (ETS) (AID 2282941); settings: HepG2 ETS cis-reporter transcription, actives raise or lower the signal
In short: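 Cis-regulated reporter mRNA induction in HepG2 (transient transfection), 24 h exposure, RT-PCR plus capillary electrophoresis detection; DMSO serves as negative control and baseline.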

[17] = molecular target: Hepatocyte nuclear factor 3-beta (Homo sapiens) (UniProt Q9Y261); test: ATG_FoxA2_CIS: Attagene CIS-FACTORIAL HepG2 Assay for human Forkhead box A2 (FOXA2) (AID 2282942); settings: HepG2 cis-reporter transcription factor activity, 24 h; actives raise or lower the signal
In short: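 Measured: reporter mRNA induction or loss in HepG2 transiently carrying multiple cis-regulated reporter units, 24 h after dosing. Quantified by RT-PCR plus capillary electrophoresis, normalised to DMSO.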

[18] = ATG_FoxO_CIS: Attagene CIS-FACTORIAL HepG2 Assay for human Forkhead box O (FoxO) (AID 2282943); settings: HepG2 Attagene cis-reporter, FoxO element, mRNA; actives raise or lower the signal
In short: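 HepG2 cells transiently transfected with cis-promoter-driven multiple reporter transcription units; 24 h after chemical dosing, reporter mRNA quantified by RT-PCR, fluorescent primer extension, HpaI digestion and capillary electrophoresis. Bidirectional fitting versus DMSO baseline.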

[19] = ATG_GATA_CIS: Attagene CIS-FACTORIAL HepG2 Assay for human GATA Binding Protein (AID 2282944); settings: HepG2 GATA cis-element reporter, Attagene multiplex mRNA; actives raise or lower the signal
In short: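 Transient MRTU transfection, HepG2, 24 h compound exposure. Total RNA → oligo(dT) RT → PCR → 6-FAM primer extension → HpaI cut → CE. Bidirectional fit vs DMSO.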

[20] = molecular target: Retinoic acid receptor alpha (Homo sapiens) (UniProt P10276); test: ATG_DR5_RAR_CIS: Attagene CIS-FACTORIAL HepG2 Assay for human Retinoic Acid Receptor Alpha (RARE), DR5 submotif (AID 2282934); settings: HepG2 Attagene cis-factorial RARE DR5 reporter, mRNA; actives raise or lower the signal
In short: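 HepG2 cells transiently transfected with multiplexed reporter units under cis (DR5 RARE) promoters, so endogenous transcription factor activity is measured. After 24 h compound exposure, reporter mRNA is quantified by RT-PCR with fluorescent labelling and capillary electrophoresis; bidirectional fitting versus DMSO.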

Measured: AC50

Hepatocyte nuclear factor 3-beta (Homo sapiens), sequence (Q9Y261 whole entry, looked up): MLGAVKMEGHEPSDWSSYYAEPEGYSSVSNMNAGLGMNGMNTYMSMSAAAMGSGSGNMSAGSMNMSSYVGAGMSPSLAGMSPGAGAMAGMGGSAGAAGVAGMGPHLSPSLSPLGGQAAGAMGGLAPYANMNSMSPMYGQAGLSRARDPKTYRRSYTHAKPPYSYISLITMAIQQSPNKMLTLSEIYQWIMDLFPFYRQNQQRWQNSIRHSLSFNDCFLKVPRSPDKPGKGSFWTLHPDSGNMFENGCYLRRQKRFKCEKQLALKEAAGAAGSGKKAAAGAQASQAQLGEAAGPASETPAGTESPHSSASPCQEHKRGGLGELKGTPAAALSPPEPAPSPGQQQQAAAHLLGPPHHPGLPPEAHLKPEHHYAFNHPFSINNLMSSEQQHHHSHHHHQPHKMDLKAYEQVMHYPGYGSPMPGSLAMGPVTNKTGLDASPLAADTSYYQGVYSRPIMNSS
Retinoic acid receptor alpha (Homo sapiens), sequence (P10276 whole entry, looked up): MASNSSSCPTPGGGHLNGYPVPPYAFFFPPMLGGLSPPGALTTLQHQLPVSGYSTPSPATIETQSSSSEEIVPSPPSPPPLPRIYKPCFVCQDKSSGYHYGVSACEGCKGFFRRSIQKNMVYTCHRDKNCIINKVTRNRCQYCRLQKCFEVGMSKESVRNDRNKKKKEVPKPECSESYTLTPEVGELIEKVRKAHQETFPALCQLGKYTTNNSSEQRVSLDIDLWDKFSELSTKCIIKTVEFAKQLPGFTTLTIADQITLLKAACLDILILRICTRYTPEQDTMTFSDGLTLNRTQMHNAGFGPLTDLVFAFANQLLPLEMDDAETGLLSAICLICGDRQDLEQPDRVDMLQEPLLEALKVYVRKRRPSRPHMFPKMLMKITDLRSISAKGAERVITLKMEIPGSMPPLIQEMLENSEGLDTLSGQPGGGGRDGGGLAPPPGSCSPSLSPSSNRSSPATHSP
Aryl hydrocarbon receptor (Homo sapiens), sequence (P35869 whole entry, looked up): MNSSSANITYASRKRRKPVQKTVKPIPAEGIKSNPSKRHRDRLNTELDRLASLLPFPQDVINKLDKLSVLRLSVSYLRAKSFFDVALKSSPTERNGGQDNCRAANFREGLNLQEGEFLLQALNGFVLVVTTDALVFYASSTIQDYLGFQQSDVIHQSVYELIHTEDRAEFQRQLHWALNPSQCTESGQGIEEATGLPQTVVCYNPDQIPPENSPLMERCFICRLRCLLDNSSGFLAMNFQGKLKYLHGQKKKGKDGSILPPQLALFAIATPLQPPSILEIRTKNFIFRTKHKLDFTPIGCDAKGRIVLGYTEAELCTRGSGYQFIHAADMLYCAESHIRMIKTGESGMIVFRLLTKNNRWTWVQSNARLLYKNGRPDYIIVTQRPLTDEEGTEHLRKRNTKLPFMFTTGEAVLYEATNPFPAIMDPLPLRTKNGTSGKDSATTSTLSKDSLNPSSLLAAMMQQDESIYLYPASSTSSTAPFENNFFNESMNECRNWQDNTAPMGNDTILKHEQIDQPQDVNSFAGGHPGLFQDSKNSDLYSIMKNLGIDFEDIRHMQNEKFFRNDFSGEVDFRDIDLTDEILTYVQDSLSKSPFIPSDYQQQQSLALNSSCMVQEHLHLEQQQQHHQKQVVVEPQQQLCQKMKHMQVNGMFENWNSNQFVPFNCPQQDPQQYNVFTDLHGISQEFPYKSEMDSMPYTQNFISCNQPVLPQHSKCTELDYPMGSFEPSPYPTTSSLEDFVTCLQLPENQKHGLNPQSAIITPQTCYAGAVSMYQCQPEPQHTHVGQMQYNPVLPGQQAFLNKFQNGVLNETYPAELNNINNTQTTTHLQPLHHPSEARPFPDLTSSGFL
CCAAT/enhancer-binding protein beta (Homo sapiens), sequence (P17676 whole entry, looked up): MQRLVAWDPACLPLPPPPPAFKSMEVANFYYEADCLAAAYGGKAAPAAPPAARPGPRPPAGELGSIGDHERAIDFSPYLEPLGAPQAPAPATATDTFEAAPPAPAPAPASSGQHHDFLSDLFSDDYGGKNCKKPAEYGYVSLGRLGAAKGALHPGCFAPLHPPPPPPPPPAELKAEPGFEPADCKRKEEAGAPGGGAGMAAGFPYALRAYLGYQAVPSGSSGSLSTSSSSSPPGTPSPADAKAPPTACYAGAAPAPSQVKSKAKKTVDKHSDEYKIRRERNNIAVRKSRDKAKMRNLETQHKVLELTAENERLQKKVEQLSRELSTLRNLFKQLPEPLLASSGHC
Transcription factor E2F1 (Homo sapiens), sequence (Q01094 whole entry, looked up): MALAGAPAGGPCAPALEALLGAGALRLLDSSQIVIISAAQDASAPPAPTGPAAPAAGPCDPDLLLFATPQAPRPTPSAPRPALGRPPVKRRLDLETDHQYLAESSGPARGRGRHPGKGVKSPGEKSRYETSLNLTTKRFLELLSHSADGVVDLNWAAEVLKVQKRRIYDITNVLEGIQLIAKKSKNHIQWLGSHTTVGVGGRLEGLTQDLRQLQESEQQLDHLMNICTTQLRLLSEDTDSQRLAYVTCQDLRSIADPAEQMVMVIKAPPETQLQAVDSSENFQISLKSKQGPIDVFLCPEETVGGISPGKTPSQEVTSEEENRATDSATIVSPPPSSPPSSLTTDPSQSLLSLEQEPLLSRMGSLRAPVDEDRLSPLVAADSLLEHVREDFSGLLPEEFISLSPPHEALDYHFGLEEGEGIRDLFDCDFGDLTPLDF

CC(CO)OC(C)CO (stereo not drawn) (tested in a mixture with another compound)
not listed: [20]
inactive: all other assays above

Cc1cccc(Nc2cc(Cl)nc(SCC(=O)O)n2)c1C
not listed: [4]
inactive: all other assays above

CC(=O)C(C)=CC1C(C)=CCCC1(C)C (stereo not drawn)
active: [15] 33.4 µM
not listed: [4]
inactive: all other assays above

CCCCN(CCCC)CCCC
not listed: [20]
inactive: all other assays above

C[C@]12C=CC(=O)C=C1CC[C@@H]1[C@@H]2C(=O)C[C@@]2(C)[C@H]1CC[C@]2(O)C(=O)CO
active: [15] 6.76 µM
not listed: [14]
inactive: all other assays above

CCCc1cc(=O)[nH]c(=S)[nH]1
active: [6] 63.9 µM | [15] 4.56 µM
not listed: [14]
inactive: all other assays above

C=CCOC(=O)c1ccccc1C(=O)OCC=C
active: [3] 26.4 µM | [4] 26.2 µM | [5] 26.2 µM | [7] 25.8 µM
not listed: [14]
inactive: all other assays above
